# Screens (PubChem)
# Most compounds without a hit are left out; they make up all but 6% or so of the library.
# D3 ag – qHTS of D3 Dopamine Receptor Agonist: qHTS. 0.58% of 410,000 active. D3R DiscoveRx beta-arrestin cells, luminescence, 90 min. max activation, %. D(3) dopamine receptor (Homo sapiens), P35462; in the data active = max activation above about 30%; note: 0% is about no effect
# Target sequence (P35462 whole entry, looked up): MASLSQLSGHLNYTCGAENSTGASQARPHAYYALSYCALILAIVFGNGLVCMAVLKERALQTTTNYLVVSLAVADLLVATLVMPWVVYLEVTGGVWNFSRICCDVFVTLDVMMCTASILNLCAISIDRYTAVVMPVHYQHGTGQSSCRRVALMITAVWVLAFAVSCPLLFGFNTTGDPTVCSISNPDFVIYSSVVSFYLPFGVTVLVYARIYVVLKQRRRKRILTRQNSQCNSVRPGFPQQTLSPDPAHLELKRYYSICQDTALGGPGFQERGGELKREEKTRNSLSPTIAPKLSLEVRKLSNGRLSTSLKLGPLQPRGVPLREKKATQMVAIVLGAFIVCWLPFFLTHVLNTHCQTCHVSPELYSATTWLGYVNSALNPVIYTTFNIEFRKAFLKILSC
#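 Cells at 1500/well, incubated overnight, then treated with pinned compounds (dopamine as control) for 90 min at 37 degrees C. DiscoveRx reagent added for 30 - 60 minutes at room temperature; luminescence read.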
# D1 antag – Antagonist of Human D 1 Dopamine Receptor: qHTS. D(1A) dopamine receptor (Homo sapiens), P21728. HEK293 TREx D1 cells, calcium flux, dopamine EC80; active compounds read low. activity change, negative = inhibition, % at 10 µM. 3.2% of 360,000 active. AID 504652, 2011; in the data active = activity change below about -30%; note: % is set by controls: 0 for no effect and ±100 for the full control effect
#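 Allosteric or orthosteric antagonism assessed as attenuation of the calcium response to EC80 dopamine, added 180 s after compound, in induced HEK293 Trex D1 cells loaded with no-wash calcium dye.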
# D1 potentiator – Potentiators of Human D1 Dopamine Receptor: qHTS | D(1A) dopamine receptor (Homo sapiens), P21728 | HEK293 TREx D1 cells, calcium flux, dopamine EC20 potentiation | potentiation, % at 10 µM | 0.036% of 360,000 active | AID 504651, 2011; in the data active = potentiation above about 30%; note: 0% is about no effect
# D3 antag – qHTS of D3 Dopamine Receptor Antagonist: qHTS | 2.5% of 360,000 active | D3R cells, DiscoveRx beta-arrestin luminescence, antagonist mode; active compounds read low | D(3) dopamine receptor (Homo sapiens), P35462 | max response, negative = inhibition, %; in the data active = max response below about -50%; inconclusive = no clear call, values can overlap the other calls; note: % is set by controls: 0 for no effect and ±100 for the full control effect
#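 Cells plated overnight at 1500 cells/well, then exposed to library compounds with dopamine controls for 90 minutes at 37 degrees C. DiscoveRx reagent added for 30–60 minutes at room temperature; luminescence read, quantitative HTS format.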
# D1 agonist – Allosteric Agonists of the Human D1 Dopamine Receptor: qHTS. D(1A) dopamine receptor (Homo sapiens), P21728. 1% of 360,000 active. HEK293 T-REx D1 cells, calcium flux, agonist mode. AID 504660, 2011. activation, % at 2 µM; in the data active = activation above about 30%; note: 0% is about no effect
#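 Tetracycline-induced HEK293 TREx D1 cells, force-coupled to calcium signalling, were dye-loaded with a no-wash calcium kit. Compound was pin-added after a 10 s baseline. Fluorescence was read kinetically at 1 cycle/s for 180 s, with calcium rises flagged as agonism.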
# The depositor's hits bear a star; ? = inconclusive; . = not tested or not shown.
SMILES,D3 ag,D1 antag,D1 potentiator,D3 antag,D1 agonist
O=C(c1ccco1)N1CCN(CCCCOc2ccc(F)cc2)CC1,66*,-16,-3,2,14
CCCOc1ccc(NC(=O)CC2C(=O)N(c3ccc(Cl)cc3)C(=O)N2CCc2ccncc2)cc1 (centres undefined),-20,-35*,-3,.,27
CC(=O)OCc1cnc(C)c2oc(=O)c(C(=O)Nc3cccc(F)c3)cc12,1,-46*,1,.,0
Cc1ccc(NC(=O)CN2C(=O)CCc3ccccc32)cc1C,2,-5,0,.,2
CC(=O)N(C)c1ccc(NC(=O)COc2ccc(Br)cc2C)cc1,3,-55*,-8,1,17
COc1cc(C(NC=O)C(=O)Nc2c(C)cccc2C)ccc1O (centres undefined),2,4,1,-1,1
NS(=O)(=O)c1ccc(CCNc2nccn(-c3cccc(C(F)(F)F)c3)c2=O)cc1,-8,-32*,-5,.,3
O=C(CCCN1CCC(n2c(=S)[nH]c3ccccc32)CC1)c1ccc(F)cc1,-25,.,.,.,.
CCc1nn(-c2ccccc2)c2nc(-c3cccc(OC)c3)c3cc(OC)c(OC)cc3c12,1,3,0,.,-2
COc1cccc(CNC(=O)Cn2c(=O)oc3cc(S(=O)(=O)N4CCCC4)ccc32)c1,-15,-31*,-3,.,5
CCOC(=O)Cc1ccc(NC(=O)NC(C)c2c(-n3cccc3)sc(C)c2C)cc1 (centres undefined),5,-24,-7,.,3
Nc1nnc(SCC(=O)c2ccccc2)s1,-5,1,4,7,1
COc1cc(C=O)ccc1OCc1cn(CC(=O)c2ccc(O)cc2)nn1,0,.,.,34,.
Cc1cc(=O)n(Cc2cccc(Br)c2)c2c1c(C)nn2-c1ccccc1,-2,-79*,-6,.,14
COc1ccc(Nc2c3c(nc4ccccc24)CCCC3)cc1OC,-15,6,-1,-23,0
Cc1ccc(NC(=O)N2CC3CCCN3c3ccccc32)c(C)c1 (centres undefined),5,-9,-4,.,4
CC(C)c1ccccc1NC(=O)CSc1nnc(COc2ccccc2Cl)o1,-14,-9,-1,.,38*
COc1ccc(CNC(=O)c2cccc(NC(=O)N3CCSc4ncccc43)c2)cc1,8,-17,-2,.,1
O=C(O)CCCCCNC(=O)CCn1cnc2ccccc2c1=O,6,-51*,-13,-23,1
O=C(/C=C/c1cccc(Br)c1)NC1CCN(Cc2ccccc2)CC1,-9,-4,-6,-61*,9
CN1CCN(C2CN(Cc3cn(Cc4cccc(C(F)(F)F)c4)nn3)S(=O)(=O)C2)CC1 (centres undefined),-2,.,.,-51*,.
COc1ccccc1NC(=O)CN1C(=O)CC(c2ccc(C)c(C)c2)=Nc2ccccc21,7,-11,-1,.,5
Cc1ccccc1NC(=O)c1ccc(CN2CC(=O)N3CCCCC3C2=O)cc1 (centres undefined),5,-37*,-2,8,2
Cc1ccc(-c2ccc(=O)n(CC(=O)Nc3ccc(C(C)C)cc3)n2)cc1,1,-12,-2,.,6
CCC(C)NC(=O)Cn1c(=O)ccc2cc(S(=O)(=O)N3CCCC3)ccc21 (centres undefined),-2,23,-3,.,3
SMILES,D3 ag,D1 antag,D1 potentiator,D3 antag,D1 agonist
CC(=O)CCc1oc2c([N+](=O)[O-])cccc2c1-c1ccc(C)o1,-4,-18,-4,-5,3
CC(CCc1ccc(O)cc1)NC1c2ccccc2-c2ccccc21 (centres undefined),-6,2,2,6,17
O=C(Nc1ccccc1Cl)N1CCCN(c2nc(-c3ccccc3)ns2)CC1,-14,-18,-3,9,14
O=C1CC(c2ccco2)Cc2nc(NCC3CCCO3)ncc21 (centres undefined),12,-32*,-3,-29,0
CN(C)CCN(C(=O)c1ccc2ccccc2c1)c1nc2ccc(Br)cc2s1,-5,3,-11,-55*,7
Cc1ccc(C(c2ccc(C)o2)c2cccc([N+](=O)[O-])c2O)o1,-2,11,10,-73*,2
COc1ccc(C(=O)NCc2nnc(SCC(=O)Nc3ccc(F)cc3)n2-c2ccccc2)cc1,-13,8,-4,.,15
O=C(NCc1ccco1)c1ccc(S(=O)(=O)N2CCCc3ccccc32)cc1,0,-32*,-4,-28,15
COC(=O)c1cccc(NC2CC(=O)N(c3ccc(OC)c(OC)c3)C2=O)c1 (centres undefined),-3,-33*,9,-24,1
Cc1c(Cl)cccc1NS(=O)(=O)c1ccc(-c2cnc(C3CC3)o2)cc1,-13,-8,-1,.,10
C=CCn1c(SCc2c(F)c(F)c(F)c(F)c2F)nc(O)cc1=O,4,-14,7,4,33*
COc1ccc(CCNC(=O)c2ccc3c(c2)N(Cc2ccc(F)cc2)C(=O)c2ccccc2S3(=O)=O)cc1OC,-18,9,-2,.,4
COc1ccccc1Nc1sc(C(=O)c2ccc3c(c2)OCO3)c(N)c1S(=O)(=O)c1ccccc1,-21,16,-1,.,4
CCCCNC(=S)NNC(=O)c1csc(C(C)C)c1,1,-45*,-4,35,-1
CC(C)(C)OC(=O)N1CCC(c2nnc(SCc3ccccc3)o2)CC1,-7,4,-3,.,25
CC(NCc1cccc(OCc2ccccc2)c1)C(O)c1ccccc1 (centres undefined),-1,.,-3,12,42*
CCOc1cc(N2CCOCC2)c(OCC)cc1NC(=O)C1CCCC1,0,9,-4,26,5
COc1ccc(C(=O)c2cn(Cc3ccccc3)c3ccccc3c2=O)cc1OC,-12,-33*,0,.,1
COC(=O)[C@]1(C)N[C@H](CN(C)C(=O)Nc2ccc(OC)cc2)[C@@H]2C(=O)N(Cc3ccccc3)C(=O)[C@@H]21,34*,.,.,19,.
CC(CN1CCCCC1)OC(=O)c1ccc2c(c1)OCO2 (centres undefined),-18,-12,0,-15,3
Cn1c(=O)c2c(-c3ccccc3Cl)n(Cc3ccc(Cl)cc3)cc2n(C)c1=O,4,-5,3,.,-1
CC(C)(C)C1(O)CC(C(F)(F)F)=NN1C(=O)Cc1ccc([N+](=O)[O-])cc1 (centres undefined),8,-34*,-6,-3,6
COc1ccccc1CNC(=O)c1cn(C)c2ccc(S(=O)(=O)N(C)C3CCCCC3)cc2c1=O,-1,-37*,15,.,4
O=C(Cn1ncc(Cl)c(Cl)c1=O)c1ccc(Cl)cc1,-7,-25,-7,-55*,1
C1=C(c2ccc(-c3ccccc3)cc2)Nc2ncnn2C1c1ccco1 (centres undefined),24,8,2,28,61*
CCN1CCN(CCNC(=O)C2CCN(Cc3nc(-c4ccc(Cl)cc4)oc3C)CC2)CC1,.,-6,-4,.,2
Cc1ccc(S(=O)(=O)N2CCC(=O)N(C(CO)Cc3ccccc3)CC2)cc1 (centres undefined),-2,-43*,-3,2,-1
